Screening data (PubChem BioAssay)
Bfl-1 A1 inh = caspase 3/7 activation in MEF A1-2A-BIM cells, primary screen, A1 inhibitor project, cell-based, luminescence, HTS. Caspase-Glo 3/7 luminescence, 3 h; percent of clofoctol response, vehicle zero. caspase activation, % (no concentration beside the values). 330,000 compounds, 0.066% hits;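 active = over half of replicate activation scores above 10%, or exactly half above 10 with the replicate mean above 10; inconclusive = replicate mean below 10 yet half the replicates above 10; inactive = over half of replicates below 10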
Mdm2-MdmX inh = inhibitors of human Mdm2-MdmX association, primary screen, cell-based, luminescence, split luciferase, SaOS-2, uHTS; SaOS-2 split-luciferase Mdm2/MdmX complementation; inhibition, % at 8 µM; Protein Mdm4 (Homo sapiens) + E3 ubiquitin-protein ligase Mdm2 (Homo sapiens), …; AID 485346, 2010; 330,000 compounds, 3% hits;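 active = inhibition of at least 50% at 8 µM in the primary screen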
Target sequence (O15151 whole entry, looked up): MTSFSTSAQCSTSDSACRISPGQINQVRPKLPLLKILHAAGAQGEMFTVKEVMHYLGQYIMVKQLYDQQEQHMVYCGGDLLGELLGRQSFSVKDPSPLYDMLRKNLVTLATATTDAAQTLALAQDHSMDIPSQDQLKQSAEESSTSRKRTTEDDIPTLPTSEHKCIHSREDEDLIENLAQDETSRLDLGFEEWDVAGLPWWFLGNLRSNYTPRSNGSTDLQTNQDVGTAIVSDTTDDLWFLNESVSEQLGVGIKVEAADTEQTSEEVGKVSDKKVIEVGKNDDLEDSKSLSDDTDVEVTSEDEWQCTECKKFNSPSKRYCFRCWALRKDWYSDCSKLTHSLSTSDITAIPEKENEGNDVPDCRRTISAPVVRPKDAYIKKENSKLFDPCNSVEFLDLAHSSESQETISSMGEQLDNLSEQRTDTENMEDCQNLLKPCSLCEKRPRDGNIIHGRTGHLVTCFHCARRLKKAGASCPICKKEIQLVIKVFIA
Target sequence (Q00987 whole entry, looked up): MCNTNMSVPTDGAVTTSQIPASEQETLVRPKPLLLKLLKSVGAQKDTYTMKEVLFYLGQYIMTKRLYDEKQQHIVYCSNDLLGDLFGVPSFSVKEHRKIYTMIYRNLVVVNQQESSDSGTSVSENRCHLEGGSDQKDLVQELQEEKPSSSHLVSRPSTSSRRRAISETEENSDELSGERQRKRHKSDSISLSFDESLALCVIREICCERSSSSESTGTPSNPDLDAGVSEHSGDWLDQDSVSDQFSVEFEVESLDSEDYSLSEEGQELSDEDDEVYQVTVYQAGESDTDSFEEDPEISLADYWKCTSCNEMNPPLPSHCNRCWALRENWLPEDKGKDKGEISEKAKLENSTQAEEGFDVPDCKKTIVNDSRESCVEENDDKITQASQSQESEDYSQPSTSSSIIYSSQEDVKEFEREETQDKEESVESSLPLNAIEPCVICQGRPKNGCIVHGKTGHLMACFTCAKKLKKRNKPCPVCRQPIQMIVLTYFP
Beta cell apopt = inhibitors of cytokine-induced beta cell apoptosis, primary screen, luminescence. INS-1E cytokine-induced death, ATP luminescence, 48 h; percent of positive-control rescue, neutral wells zero. protection from apoptosis, % (test concentration not listed). 300,000 compounds, 0.8% hits;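 active = Every replicate reaches about 75%, or at least half do and their mean reaches it too, limit read from the data; inconclusive = At least half of replicates reach the limit but their mean does not; inactive = Under half of replicates reach the limit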;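 also: 0% = cytokine-treated negative control wells and 100% = positive control rescue; higher means more ATP so stronger rescue from cytokine killing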
aSyn UTR inh = MLPCN primary screen, SNCA 5' untranslated region; inhibition, % (tested at 7.5 µM); AID 1813, 2009; 300,000 compounds, 0.82% hits; alpha-synuclein 5'UTR reporter, inhibitor activity; in the data active = inhibition above about 60%; inconclusive = no clear call, values can overlap the other calls;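 also: H4 neuroglioblastoma cells stably carrying SNCA 5'UTR luciferase fusion; 0% = DMSO wells and 100% = positive control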
CSC inhib = cancer stem cell viability inhibitors, primary screen, luminescence; cancer stem cell-like cells viability; 300,000 compounds, 1.1% hits; AID 2717, 2010; inhibition, % at 7.5 µM; in the data active = inhibition above about 75%; inconclusive = no clear call, values can overlap the other calls; tested in HMLE shEcad cells
Mdm2 MdmX conf = Mdm2-MdmX complex disruptors, retested hits, confirmation, luminescence, single concentration. shares compounds with Mdm2-MdmX inh. Mdm2-MdmX binding, luminescent assay. inhibition, % at 8 µM. 10,000 compounds, 55% hits; in the data active = inhibition above about 40%
Full FLuc ctr = full-length luciferase signal inhibition, confirmation, counter-screen for Mdm2/MdmX interaction inhibitor project, cell-based, single concentration, SaOS-2; shares compounds with Mdm2-MdmX inh; SaOS-2 full-length luciferase counterscreen, luminescence; inhibition, % at 8 µM; 6,200 compounds, 77% hits; AID 504607, 2011;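 active = mean inhibition at 8 µM reaching about 37%, which flags the compound as non-specific, limit read from the data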;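 also: p53-null SaOS-2 cells with luciferase driven by a doxycycline-inducible promoter; compound on cells about two nights before reading with doxycycline added after day one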
The depositor's hits bear a star; ? = inconclusive; nt = not tested or not shown. Most compounds without a hit are left out; they make up all but 4.1% or so of the library.

SMILES	Bfl-1 A1 inh	Mdm2-MdmX inh	Beta cell apopt	aSyn UTR inh	CSC inhib	Mdm2 MdmX conf	Full FLuc ctr
Cc1cccn2c(=O)c3cc(C(=O)NCCc4ccccc4)c(=N)n(CCCn4ccnc4)c3nc12	-0.6	51.0*	-4.0	-46.5	33.1	18.1	nt
Oc1ccc2ccccc2c1CN1CCN(c2ccccc2)CC1	0.0	10.0	-3.2	-19.0	-4.9	nt	nt
Cc1cccc(NS(=O)(=O)c2nnc(NC(=O)C3CCCCC3)s2)c1	-0.5	-25.6	1.7	5.9	10.2	nt	nt
CCc1nc(N2CCN(C(=O)CCl)CC2)c2c3c(sc2n1)CC(C)CC3 (centres undefined)	0.1	100.3*	17.2	6.0	16.6	10.9	nt
C/C(=N\NC(=O)C1CCCN(S(=O)(=O)c2ccccc2)C1)c1ccccn1 (centres undefined)	0.3	70.2*	61.2	66.7*	31.2	58.9*	35.2
CNCc1cc(Br)c(OCC(=O)Nc2ccccc2OC)c(OC)c1	0.0	20.0	2.3	10.9	0.7	nt	nt
COC1(OC)C(/C=C/c2ccc(C)cc2)C(C#N)(C#N)C1(OC)OC (centres undefined)	0.4	85.2*	-12.2	-47.1	52.6	43.0*	35.3
CCOC(=O)c1c(NC(=S)N2CCCCC2)sc2c1CCN(C(=O)OCC)C2	0.2	72.0*	23.8	-22.1	93.3*	14.7	nt
CC(=O)CSc1ncnc2scc(-c3ccc(F)cc3)c12	1.0	14.2	3.7	31.5	-11.6	nt	nt
COc1ccc(OCCn2cc(/C=C(\C#N)C(=O)NCc3ccco3)c3ccccc32)cc1	-0.1	74.7*	4.1	45.6	2.0	42.1*	50.7*
C=CCn1c(Sc2ncc([N+](=O)[O-])s2)n[nH]c1=O	-0.5	66.4*	60.3	-11.3	106.0*	87.5*	56.2*
Cc1ccsc1C(=O)OCC(=O)NC1CCCC1	nt	-11.4	nt	nt	nt	nt	nt
O=C(Nc1ncc([N+](=O)[O-])s1)c1ccco1	-0.2	5.7	21.5	-98.1	-9.4	nt	nt
COCCN(CCOC)S(=O)(=O)c1ccc(C(=O)Nc2nc(-c3ccccc3)c(C(=O)c3ccccc3)s2)cc1	0.6	-24.4	2.4	-6.3	32.4	nt	nt
COc1ccc(-c2n[nH]c(C)c2-c2ccc(Cl)cc2)c(O)c1OC	-0.5	86.7*	-9.6	39.4	34.1	73.2*	39.2*
CC(C)(C)OC(=O)NCCCC[C@H](NC(=O)c1[nH]cnc1C(=O)N[C@@H](Cc1ccccc1)C(=O)OC(C)(C)C)C(=O)OC(C)(C)C	-0.2	62.5*	49.8	23.3	30.1	10.2	nt
COc1cc(/C=c2\sc3n(c2=O)CCCN=3)ccc1O	-1.0	-43.2	-1.4	-101.8	7.5	nt	nt
COCCNC(=O)C(=O)Nc1ccc2c(c1)N(S(=O)(=O)c1cccs1)CCC2	0.6	55.6*	7.2	-17.5	nt	72.2*	63.9*
O=C(NCC(=O)N1CCN(S(=O)(=O)c2ccccc2C(F)(F)F)CC1)c1sc2ccccc2c1Cl	1.1	56.8*	2.9	-5.0	10.1	33.4	nt
Cc1cccc(C(C)C)c1NC(=O)CN1C(=O)NC2(CCc3ccccc32)C1=O (centres undefined)	0.0	21.4	-6.4	0.3	8.7	nt	nt
COC(=O)[C@H]1[C@H]2C[C@@H]3c4[nH]c5cc(OC)ccc5c4CCN3C[C@H]2C[C@@H](OC(=O)c2ccc(N)cc2)[C@@H]1OC	0.1	13.8	5.7	16.9	-4.9	nt	nt
Cc1ccc(N(CCC#N)C(=O)COC(=O)c2ccccn2)cc1	1.6	8.0	nt	6.7	-6.0	nt	nt
O=C(Nc1nnc(C2CC2)o1)c1ccc(S(=O)(=O)N2CCCc3ccccc32)cc1	0.9	50.2*	27.0	63.1*	22.3	43.8*	70.7*
CCOC(=O)c1c(C)sc2c1N(C(=O)CCl)c1cc(Cl)ccc1S2	0.0	100.3*	-0.1	42.1	129.8*	77.4*	46.6*
Cc1ccc(C)c(Cn2c(C)nc3c(sc(=S)n3-c3ccccc3)c2=O)c1	0.5	60.4*	-2.7	-7.2	-3.2	18.8	nt
CC[C@H]1OC(=O)[C@H](C)[C@@H](O[C@H]2C[C@@](C)(OC)[C@@H](O)[C@H](C)O2)[C@H](C)[C@@H](O[C@@H]2O[C@H](C)C[C@H](N(C)C)[C@H]2O)[C@](C)(O)C[C@@H](C)CN(C)[C@H](C)[C@@H](O)[C@]1(C)O	0.1	46.1	0.9	-32.7	-0.9	nt	nt
Cc1ccc(-c2cc(C(=O)OCC(=O)N(C)c3c(N)n(Cc4ccccc4)c(=O)[nH]c3=O)c3ccccc3n2)o1	-0.1	18.0	-2.0	-25.8	-12.2	nt	nt
